# Sampled rows, rich in hits. Any-hit rate of the full collection: about 5.7%.
# Giardia killer = Giardia lamblia killing; activity change, % at 7.66 µM, hits read low; Giardia lamblia trophozoite viability; AID 540267; actives 0.15% (n = 340,000); in the data active = activity change below about -80%; inconclusive = between about -30% and that limit;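 note: parasites exposed to compound for two days anaerobically before the ATP read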
#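 Each well holds 100 Giardia trophozoites and compound. After two days (48 hrs) at 37 deg C in anaerobic conditions, ATP is quantified by luminescence.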
# KB-V1 cytotox = kills drug-selected multidrug resistant KB-V1 cells; KB-V1 MDR cells viability, CellTiter-Glo, 72 h; Potency, µM (doses to about 46.1 µM), hits mostly cytotoxic; actives 3.4% (n = 400,000); AID 1347076; note: nearly all actives have a fitted effect of over 60% in size
#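 Cytotoxicity via CellTiter-Glo luminescence after 72 h compound exposure at 37 degrees C. Cells: drug-selected KB-V1 line, DMEM phenol-red free plus 10% FBS. Compounds tested at multiple concentrations; normalized data fitted to concentration-effect curves.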
# PI4K2A block = inhibitors of human PI4K2A. Q9BTU6. purified PI4K2A, ADP-Glo luminescence, 1 h; hits give low values. activity change, negative = inhibition, % at 76.9 µM. actives 0.13% (n = 420,000). AID 1346378; in the data active = activity change below about -50%; inconclusive = mostly about -30% to -49%
# Target sequence (Q9BTU6 whole entry, looked up): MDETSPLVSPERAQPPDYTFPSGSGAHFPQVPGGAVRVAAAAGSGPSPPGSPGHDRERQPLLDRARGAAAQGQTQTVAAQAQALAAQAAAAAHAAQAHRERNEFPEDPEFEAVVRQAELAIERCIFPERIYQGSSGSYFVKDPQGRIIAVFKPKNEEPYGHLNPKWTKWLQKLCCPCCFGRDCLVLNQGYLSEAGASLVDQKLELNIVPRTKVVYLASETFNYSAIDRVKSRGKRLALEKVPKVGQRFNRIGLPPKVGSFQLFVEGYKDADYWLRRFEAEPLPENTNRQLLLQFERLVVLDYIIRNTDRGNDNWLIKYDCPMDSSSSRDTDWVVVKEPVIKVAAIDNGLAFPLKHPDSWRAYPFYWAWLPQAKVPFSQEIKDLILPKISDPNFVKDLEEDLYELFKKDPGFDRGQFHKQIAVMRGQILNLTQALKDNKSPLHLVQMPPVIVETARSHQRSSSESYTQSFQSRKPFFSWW
#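 PI4K2A activity was measured by ADP-Glo luminescence: enzyme (4 ug/mL stock) and phosphatidylinositol (1.2 mM stock) in Tris pH 7.5/MgCl2/EGTA/Triton X-100 buffer were reacted with ATP (300 microM stock) for one hour at ambient temperature.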
# A549 tox = kills or reduces viability of A549 cells in Nrf2 counter-screen; Potency, µM (highest dose often 46 µM), usual class: inhibitors; A549 ARE-Fluc cells, CellTiter-Fluor viability, 18-24 h; AID 504648; actives 0.16% (n = 390,000)
#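 Cytotoxicity counterscreen: CellTiter-Fluor fluorescence was measured in A549 ARE_Fluc cells after 18-24 h of compound exposure in a concentration series. The subsequent BugLite luminescent read reports ARE-luciferase activity.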
# KB-3-1 cytotox = kills parental KB-3-1 adenocarcinoma cells; KB-3-1 viability, CellTiter-Glo ATP luminescence, 72 h; Potency, µM (top dose mostly 46.1 µM), hits mostly cytotoxic; actives 1.4% (n = 400,000); note: nearly all actives have a fitted effect of over 60% in size
#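 Parental KB-3-1 viability, qHTS format: 72 h compound exposure, 37 °C; CellTiter-Glo; media-only wells and DMSO plates as controls; concentration-effect fits on corrected data.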
# Nrf2 inh = inhibitors of Nrf2 signaling; Potency, µM (highest dose often 46 µM), hits mostly inhibitors; actives 2.1% (n = 360,000); A549 ARE-Fluc reporter, luciferase luminescence, 18-24 h; note: nearly all actives have a fitted effect of over 60% in size
#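 Cells were seeded and rested 2 h, then exposed to compounds for 18-24 h. CellTiter-Fluor was read first as a viability measure. BugLite was added 15 min before the final luminescent read of ARE-luciferase activity in A549 cells.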
# Hits are given with their value; i = inactive; ? = inconclusive; nt = no result given. Unless noted, calls come from the whole dose curve; as a rule, active = well fitted curve in the direction sought with a large enough effect; inconclusive = small, poorly fitted or top-dose-only effect, or another doubt; inactive = no such curve, though single readings can be large; an effect the other way counts as inactive or inconclusive.
SMILES,Giardia killer,KB-V1 cytotox,PI4K2A block,A549 tox,KB-3-1 cytotox,Nrf2 inh
C[C@@H]1CCN(C2CC2)S(=O)(=O)c2c(cccc2N2CC[C@@H](N(C)C)C2)O1,nt,nt,i,nt,nt,nt
Cn1cc(C(=O)NCc2ccc(Cl)cc2)c(=O)c2cc(S(=O)(=O)N3CCCCCC3)ccc21,nt,i,i,i,i,i
O=C(NCc1ccccc1Cl)C1CCCN(C(=O)c2cnn(-c3ccc(F)cc3)c2-n2cccc2)C1 (centres undefined),nt,16µM,i,i,?,i
CCCCC1(CC(=O)OCC)C(=O)N(c2ccccc2)N(c2ccccc2)C1=O,i,4.61µM,i,i,i,i
Cc1nc2nc(-c3ccc(F)cc3)cn2nc1C,i,i,i,?,?,?
C=CCn1c(SCc2cc(C(C)=O)ccc2OCC)nc2ccccc2c1=O,i,2.3µM,i,i,1.2µM,i
COc1cc(C(=O)COC(=O)c2cc([N+](=O)[O-])ccc2N2CCOCC2)ccc1OC(F)F,i,?,i,i,21µM,?
Cc1ccccc1OCC(=O)N1CCCc2ccccc21,i,i,i,i,i,?
Cc1ccc2oc(C(=O)N(Cc3ccc(N(C)C)cc3)CC3CCCO3)c(C)c2c1 (centres undefined),i,?,i,i,i,?
CC(C)C[C@H]1COc2cccc(N3CCSCC3)c2S(=O)(=O)N1C,nt,nt,i,nt,nt,nt
COc1ccccc1NC(=O)CN(Cc1ccco1)C(=O)c1ccc(-n2nc(C)cc2C)cc1,i,2.1µM,i,i,i,i
O=C(Nc1ccccc1)Nc1ccc(C(=O)N2CCCC2)cc1,?,?,-62,i,?,?
CCC1=Nc2cc(C(=O)NCCCN3CCOCC3)ccc2Sc2ccccc21,i,i,i,i,i,i
CCOC(=O)N1CCN(C(=O)COc2cccc3c2CCN(Cc2cccc(C)c2)C3=O)CC1,i,18µM,i,i,i,?
Nc1c(C(=O)Nc2ccc(F)c(F)c2)sc2nc(-c3ccncc3)ccc12,nt,i,i,i,i,i
O=C(CN1CCc2onc(-c3cccc(-n4cc(CO)nn4)c3)c2C1=O)N1CCOCC1,nt,nt,i,nt,nt,nt
N#CC1=C(SCC(=O)c2ccc(Br)cc2)NC2=C(C(=O)CCC2)C1c1ccco1 (centres undefined),i,21µM,i,?,10µM,18µM
CCC(CC)NC(=O)c1cc2c(C)nn(Cc3ccccc3Cl)c2s1,i,15µM,i,i,?,i
O=S(=O)(c1ccc(Cl)cc1)N1CCN(c2nc(Nc3cc(Cl)ccc3O)nc3ccccc23)CC1,i,nt,nt,i,nt,i
CCOc1cc(NC(=O)c2ccco2)c(OCC)cc1NC(=O)c1cc(OC)c(OC)c(OC)c1,i,?,i,i,?,18µM
COC(=O)C[C@@H]1CC[C@H]2[C@H](COc3ccc(NC(=O)Nc4ccc(Cl)cc4)cc3C(=O)N2C)O1,nt,nt,i,nt,nt,nt
COc1cccc(CN(C)C(=O)CSc2nc3ccccc3[nH]2)c1OC,i,16µM,i,i,i,i
COc1cc(C(=O)OCC(C)=O)ccc1OCc1c(C)noc1C,i,?,i,?,14.6µM,i
N#CNC(=Nc1cccc(F)c1)SCc1cccc(F)c1,i,?,i,i,?,23µM
COc1ccc(NC(=O)C(=O)NCC2CCCN2S(=O)(=O)c2cc(C)ccc2C)cc1 (centres undefined),i,5.8µM,i,i,5.8µM,i
SMILES,Giardia killer,KB-V1 cytotox,PI4K2A block,A549 tox,KB-3-1 cytotox,Nrf2 inh
O=C(CSc1nnc(-c2ccccc2)n1Cc1ccco1)Nc1ccc(S(=O)(=O)N2CCCC2)cc1,i,i,i,i,i,16µM
CCC[C@H]1[C@@H](OC(=O)NCc2ccco2)CC[C@@]23CCCN2C(=O)CCC[C@@H]13,nt,nt,i,nt,nt,nt
O=C(NCC(c1cccs1)N1CCOCC1)C1CCN(S(=O)(=O)c2cc(Cl)ccc2Cl)CC1 (centres undefined),i,9.2µM,i,i,i,i
O=C(Nc1ccc2c(c1)CCCN2C(=O)c1cccs1)c1cccc(C(F)(F)F)c1,nt,?,i,i,?,nt
O=S1(=O)CCOC[C@H](c2ccccc2)N1Cc1ccc(Cl)c(Cl)c1,nt,i,nt,nt,?,nt
Cc1occc1C(=O)Nc1ccc(OCc2ccccc2)cc1,i,16µM,?,i,i,?

# Screening data deposited in PubChem BioAssay by National Center for Advancing Translational Sciences (NCATS).
